We go through 59 compounds from PubChem BioAssay AID504465 (National Center for Advancing Translational Sciences (NCATS), 2011).

Out of some 2,100 compounds screened, about 210 (10%) were called active. About 53% were inconclusive and are not listed. The call rests on the fitted dose curve; in most records, active means well fitted inhibition curve with a large enough effect; inconclusive means small, poorly fitted or top-dose-only effect, or effect the other way; inactive means no such curve, though single readings can be large or run the other way. This is one part of the list. Where a call stands in place of a potency, no number is given.
Potency means the concentration at half of the fitted maximal effect.

This experiment in a line: IN Cell qHTS Assay for Inhibitors of the mTORC1 Signaling Pathway in MEF (Tsc2-/-, p53-/-) Cells: Sytravon. Further: nearly all actives have a fitted effect of over 60% in size. The following applies: phospho-rpS6 immunofluorescence, 24 h; series mostly up to 38.3 µM. A digest of the protocol:
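Tsc2-/-, p53-/- MEFs (empty-vector) treated with compound 24 h at 37 degree Celsius, then fixed and stained for phospho-rpS6 Ser235/236 (Alexa-488) plus Hoechst. Reported as % positive cells, thresholds set against 7.5 nM rapamycin and DMSO wells.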
On the technique in general: Quantitative high-throughput screening tests each substance at several concentrations.
As to `COc1ccc(Nc2c3c(nc4nncn24)CCC3)cc1OC`, the Potency entry is “inactive”.

In the case of `CCCc1nn2c(=O)cc(COC(=O)c3cccc(NC(=O)c4ccc(OCC)cc4)c3)nc2s1`, the Potency entry was “inactive”.

With `CCOC(=O)c1c(NC(=O)c2ccc(S(=O)(=O)N3CCC(C)CC3)cc2)sc2c1CCN(C(C)C)C2`, the Potency result is “inactive”.

Regarding `Cc1cc(Cl)ccc1NC(=O)CN1C(=O)C(=O)c2ccccc21`, the Potency is 2.07 µM (active).

Turning to `CCC(C)NC(=O)CSc1nc2cc3c(cc2c(=O)n1CCCC(=O)NCCc1ccc(OC)c(OC)c1)OCO3` (centres undefined), the Potency result was “inactive”.

Regarding `CCOC(=O)c1cc(S(=O)(=O)NCc2ccc(C)cc2)[nH]n1`, the Potency result was “inactive”.

Take `Cc1c(Cl)cccc1NC(=O)NCc1c(-n2cccc2)sc2c1CCCC2`: the Potency entry was “inactive”.

Take `COc1ccc(-n2c(=O)c3ccc(C(=O)NCc4ccc(C)cc4)cc3n(CC(=O)Nc3ccc(F)cc3)c2=O)cc1`: the Potency was 14.7 µM (active).

Take `CCCN1C(=O)C(Cc2nc3ccccc3c(=O)n2CC)c2cc(Br)ccc21` (centres undefined): the Potency result was “inactive”.

Consider `Cc1oc2ccc(O)c(CN3CCCCCC3)c2c1C(=O)Nc1cccc(Cl)c1C`, for which the Potency result was “inactive”.

As to `COC(=O)c1c(NC(=O)c2ccc(S(=O)(=O)N3CCCCC3)cc2)sc2c1CCN(C)C2`, the Potency result is “inactive”.

As for `Cc1ccc2occ(CC(=O)Nc3ccc(Cl)c(C(F)(F)F)c3)c2c1`, the Potency is 13.1 µM (active).

Consider `COc1ccc(NC(=O)c2c(NCc3ccc(C)o3)sc3c2CCC(C)C3)c(OC)c1` (centres undefined), for which the Potency result is “inactive”.

For the compound `CCCS(=O)(=O)N1CC(=O)N(c2ccccc2C)C(C)(C(=O)NC2CCCC2)C1` (centres undefined), the Potency result was “inactive”.

In the case of `Cc1ccc(S(=O)(=O)N2CCc3cc(C(=O)Nc4ccc(C(F)(F)F)cc4)ccc32)cc1`, the Potency result was “inactive”.

As to `CCOc1ccccc1CNC(=O)CCn1c(=O)c2cccn2c2ccc(F)cc21`, the Potency entry was “inactive”.

As to `Cc1[nH]n2c(=O)cc(-c3ccc(Cl)cc3)nc2c1-c1ccccc1`, the Potency entry is “inactive”.

As to `COc1ccc(CCNC(=O)c2nn(C)c3c2CSc2ccccc2-3)cc1OC`, the Potency result was “inactive”.

In the case of `Cc1cc(C)c(NC(=O)Cn2c(=O)n(CCC(=O)NCc3ccc4c(c3)OCO4)c(=O)c3ccccc32)c(C)c1`, the Potency entry is “inactive”.

As for `O=C(c1cc(-c2cccc(Cl)c2)on1)N1CCN(c2ccccc2)CC1`, the Potency entry is “inactive”.

In the case of `CCS(=O)(=O)c1ncc(Cl)c(C(=O)Nc2c(C(=O)Nc3cccc(C)c3)oc3ccccc23)n1`, the Potency result is “inactive”.

With `Cc1ccc(C)c(NC(=O)c2nc(S(=O)(=O)Cc3ccc(F)cc3)ncc2Cl)c1`, the Potency is 3.29 µM (active).

Take `CCCS(=O)(=O)c1ncc(Cl)c(C(=O)Nc2scc(-c3ccccc3)c2C(=O)OCC)n1`: the Potency result was “inactive”.

Consider `Cc1cccc(Cc2c(C)nc3nc(SCC(=O)NCc4ccc(F)cc4)nn3c2C)c1`, for which the Potency result was “inactive”.

As for `Cc1nnc(NC(=O)CSCc2cc(=O)c3ccccc3[nH]2)s1`, the Potency entry is “inactive”.

For `Cc1ccc(-n2ncc(C(=O)NCCCN3CCc4ccccc4C3)c2C2CCN(C(=O)OC(C)(C)C)CC2)cc1C`, the Potency is 20.7 µM (active).

As for `Cc1ccc(NC(=O)N2CC3CCCN3c3ccccc32)cc1Cl` (centres undefined), the Potency result was “inactive”.

Consider `Cc1oc2ccc(O)c(CN(C)Cc3ccccc3)c2c1C(=O)Nc1ccccc1`, for which the Potency entry is “inactive”.

As to `COc1ccccc1Cc1nc2ccccc2nc1SCC(=O)N1CCCCC1`, the Potency entry was “inactive”.

With `CCC(=O)N1CCc2cc(Br)cc(S(=O)(=O)N3CCCC(C(=O)Nc4ccc(CC)cc4)C3)c21` (centres undefined), the Potency result was “inactive”.

Regarding `COc1ccc(CCNC(=O)CCn2c(=O)c3ccccc3n(Cc3ccccc3C)c2=O)cc1OC`, the Potency entry was “inactive”.

Consider `CCN1CCc2c(sc(NC(=O)CSc3ccccc3)c2-c2nc3ccccc3s2)C1`, for which the Potency result was “inactive”.

For `CCc1ccccc1NC(=O)CSc1nnc(COc2ccccc2Cl)o1`, the Potency result is “inactive”.

In the case of `CSc1cccc(Nc2cc(C(=O)NCCCN(Cc3ccccc3)C(C)C)c3ccccc3n2)c1`, the Potency result was “inactive”.

On to `COc1ccc(NC2=C(c3ccc(C(F)(F)F)cc3)C(=O)c3ccccc32)cc1`, for which the Potency result was “inactive”.

For the compound `COc1ccc(C(=O)c2cn(Cc3cccc(C)c3)c3cc4c(cc3c2=O)OCO4)cc1`, the Potency entry was “inactive”.

`Cc1ccc(C2c3c(-c4cc(C)ccc4O)n[nH]c3C(=O)N2Cc2ccco2)cc1` (centres undefined): the Potency result is “inactive”.

With `CCOc1ccccc1CC1C(=O)Nc2ccc(Br)cc21` (centres undefined), the Potency entry was “inactive”.

As to `Cc1ccccc1Cn1nnc2c(=O)[nH]c(C3CCN(C(=O)c4ccccc4Cl)CC3)nc21`, the Potency result was “inactive”.

Regarding `CN(C)C1(CNC(=O)COc2ccc(C(C)(C)C)cc2)CCCCC1`, the Potency entry is “inactive”.

On to `CC(C)CS(=O)(=O)c1oc(-c2ccc(F)cc2)nc1S(=O)(=O)c1ccccc1`, for which the Potency was 0.656 µM (active).

Regarding `CCN(CC)CCNC(=O)c1cn(CCOC)c(=O)c2c1c1ccccc1n2C`, the Potency result was “inactive”.

For `CCCCNC(=O)c1ccc2c(c1)N=C(CC)c1ccccc1S2`, the Potency result was “inactive”.

Take `CCCOc1ccc(Oc2nc(NCC(C)C)nc(N(C)C)n2)nn1`: the Potency entry is “inactive”.

With `Cc1ccc(CN(Cc2ccco2)C(=O)COc2c(C)cc(C)cc2C)cc1`, the Potency entry is “inactive”.

As for `CN(C)c1ccc(NC(=O)Cn2cc(S(=O)(=O)Cc3ccccc3Cl)c3ccccc32)cc1`, the Potency is 10.4 µM (active).

On to `Cc1ccccc1Cn1c(CN2CCC(C(=O)NCCN(C)C)CC2)cc2ccccc21`, for which the Potency was 11.7 µM (active).

Turning to `COc1cc(NC(=O)c2cccc(F)c2)ccc1NC(=O)c1cc2ccccc2o1`, the Potency is 16.5 µM (active).

Consider `CCOC(=O)c1ccc2c(c1)N(Cc1cccc([N+](=O)[O-])c1)C(=O)c1ccccc1S2`, for which the Potency entry was “inactive”.

As for `CCCCOc1cccc(C(=O)N2CCN(CCc3ccncc3)CC2)c1`, the Potency entry was “inactive”.

Regarding `O=C(Nc1ccc(F)cc1)Nc1nnc(SCC(=O)N2CCCCC2)s1`, the Potency entry was “inactive”.

For the compound `CCOc1ccc(NC(=O)CSc2oc(-c3ccc(F)cc3)nc2S(=O)(=O)c2ccc(C)cc2)cc1`, the Potency was 2.33 µM (active).

With `COc1ccc(C(=O)NC(c2ccccc2Cl)c2cc(Cl)c3cccnc3c2O)cc1` (centres undefined), the Potency entry was “inactive”.

Regarding `CCC1CCCCN1C(=O)CSc1n[nH]c(-c2ccccc2)n1` (centres undefined), the Potency result was “inactive”.

For `CCOC(=O)c1c(C)[nH]c(CCC(=O)NCCCN2CCN(c3cc(Cl)ccc3C)CC2)c1C`, the Potency is 14.7 µM (active).

Regarding `Cc1ccc(OCCn2c(CNc3cccc(C)c3)nc3ccccc32)cc1`, the Potency result is “inactive”.

For `Cc1ccc(NC(=O)c2c(C)oc3ccc(O)c(CN4CCCCCC4)c23)cc1`, the Potency entry was “inactive”.

Take `CCOc1ccc(CNC(=O)C2CCN(S(=O)(=O)c3ccc4c(ccn4C)c3)CC2)cc1`: the Potency entry was “inactive”.

Turning to `Cc1cc(=O)n(CC(=O)N2CCN(c3ccccc3F)CC2)c2c1c(C)nn2C`, the Potency entry is “inactive”.
